Common to all, as to assay: NCI-60 one-dose screen, 48 h (100 = growth as untreated, 0 = no growth, -100 = all killed)
One test relates to HCT-15 colon. To be noted: 10 µM unless noted.
Another test deals with HT29 colon. To be noted: 10 µM unless noted.
The next test has as its system SNB-75 CNS. Particulars: 10 µM unless noted.
The test system of the next test is SNB-19 CNS. To be noted: 10 µM unless noted.
The test system of a further test is U251 CNS. To be noted: 10 µM unless noted.
A further test relates to PC-3 prostate. To be noted: 10 µM unless noted.
The next test concerns SK-MEL-5 melanoma. To be noted: 10 µM unless noted.
The test system of the next test is UACC-62 melanoma. Particulars: 10 µM unless noted.
For a further test, the system named is LOX IMVI melanoma. To be noted: 10 µM unless noted.
The test system of a further test is SK-MEL-28 melanoma. Particulars: 10 µM unless noted.
The next test concerns SK-MEL-2 melanoma. To be noted: 10 µM unless noted.
For another test, the system named is EKVX NSCLC. Particulars: 10 µM unless noted.
The subject of another test is SN12C renal. To be noted: 10 µM unless noted.
In a further test the test system is UO-31 renal. To be noted: 10 µM unless noted.
In another test the test system is TK-10 renal. Particulars: 10 µM unless noted.
In a further test the test system is ACHN renal. To be noted: 10 µM unless noted.
The next test concerns CAKI-1 renal. To be noted: 10 µM unless noted.
A further test deals with A498 renal. To be noted: 10 µM.
For another test, the system named is HL-60(TB) leukemia. Particulars: 10 µM unless noted.
The test system of a further test is CCRF-CEM leukemia. Particulars: 10 µM unless noted.

About 83,000 compounds went through this panel and 20% of them were active in at least one assay; those are over-represented in the sample as a whole.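 The endpoint reported here, percent growth, reads 100 for growth as untreated, 0 for no net growth and -100 for all cells dead.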 Unmarked numbers belong to inactive results. The source made the active and inactive calls. The calls were made as follows: active = growth percent below 10; inactive = the rest.

In the case of `COC(=O)[C@@H](C)C[C@H](Cc1ccccc1)NC(=O)c1csc([C@@H](C[C@H](C(C)C)N(C)C(=O)[C@@H](NC(=O)CN(C)C)C2CC2)OC(C)=O)n1`, the growth was 14.6% in the test with HCT-15 colon; -24.4% (active) in the test with HT29 colon; 37.4% in the test on SNB-75 CNS; 41% in the test with SNB-19 CNS; 12.7% in the test with U251 CNS; 25.9% with PC-3 prostate. Besides, the growth was -47.6% (active) in the test on SK-MEL-5 melanoma; 63.8% with UACC-62 melanoma; 8.77% (active) in the test on LOX IMVI melanoma; 61.3% with SK-MEL-28 melanoma; 11.6% with SK-MEL-2 melanoma; 46.3% in the test on EKVX NSCLC. Also, the growth with SN12C renal was 46.8%; in the test with UO-31 renal it was 41.6%; in the test on TK-10 renal it was 45.5%; with ACHN renal, 25.3%; in the test with CAKI-1 renal, 63.5%; with A498 renal, 0.468% (active). In addition, the figures for the growth with HL-60(TB) leukemia and in the test with CCRF-CEM leukemia were -27% (active) and 10.3%, respectively.

In the case of `c1ccc(CSC(c2ccccc2)c2ccccc2)cc1`, the growth with HCT-15 colon was 106%; in the test with HT29 colon, 84.1%; with SNB-75 CNS, 119%; in the test with SNB-19 CNS, 104%; in the test with U251 CNS it was 102%; in the test with PC-3 prostate it was 104%. The growth in the test with SK-MEL-5 melanoma is 112%; in the test with UACC-62 melanoma, 103%; in the test on LOX IMVI melanoma, 100%; in the test with SK-MEL-28 melanoma, 143%; in the test on SK-MEL-2 melanoma, 114%; in the test with EKVX NSCLC, 117%. Moreover, the growth is 101% in the test with SN12C renal; 92.2% in the test with UO-31 renal; 123% in the test with TK-10 renal; 103% with ACHN renal; 96.7% in the test on CAKI-1 renal; 123% in the test on A498 renal. In addition, the growth in the test with HL-60(TB) leukemia was 68.5%; in the test with CCRF-CEM leukemia, 117%.

`CCc1ccccc1[C@@H]1C[C@]2(C)CCO[C@@H]2OO1`: the growth in the test on HCT-15 colon was 107%; in the test with HT29 colon it was 98.4%; in the test on SNB-75 CNS, 84.7%; with SNB-19 CNS, 93.6%; in the test with U251 CNS, 99.2%; in the test with PC-3 prostate it was 100%. In addition, the growth with SK-MEL-5 melanoma is 102%; in the test on UACC-62 melanoma, 99.9%; in the test with LOX IMVI melanoma, 99.9%; with SK-MEL-28 melanoma, 110%; in the test on SK-MEL-2 melanoma, 115%; in the test with EKVX NSCLC, 105%. Also, the growth in the test on SN12C renal was 98.7%; in the test on UO-31 renal, 91.5%; with TK-10 renal, 96.9%; with ACHN renal, 104%; in the test with CAKI-1 renal, 96.5%; in the test on A498 renal, 102%. Moreover, the growth in the test with HL-60(TB) leukemia was 109%; in the test with CCRF-CEM leukemia it was 94.1%.

For the molecule `C=CC[PH+](c1ccccc1)c1ccccc1.C=CC[PH+](c1ccccc1)c1ccccc1.[Cl][Pt][Cl]`, the growth with HCT-15 colon was 31.4%; in the test with HT29 colon, 41.1%; in the test with SNB-75 CNS, 66.2%; in the test with SNB-19 CNS, 70.5%; in the test on U251 CNS, 37.5%; in the test with PC-3 prostate it was 54.4%. In addition, the growth in the test with SK-MEL-5 melanoma is 85.8%; with UACC-62 melanoma it was 52.9%; with LOX IMVI melanoma, -6.81% (active); in the test with SK-MEL-28 melanoma, 28.4%; in the test with SK-MEL-2 melanoma, 71.1%; with EKVX NSCLC, 50.8%. Moreover, the growth with SN12C renal was 30.6%; in the test on UO-31 renal, 31.5%; with TK-10 renal it was 73.7%; with ACHN renal, 35.9%; in the test on CAKI-1 renal, 77.9%; with A498 renal, 99%. In addition, the growth in the test on HL-60(TB) leukemia was -19.4% (active); in the test with CCRF-CEM leukemia, 3.7% (active).

With `CN1C(=O)C23CC4(C56CC78SSC(CO)(C(=O)N7C5Nc5ccccc56)N(C)C8=O)c5ccccc5NC4N2C(=O)C1(CO)SS3` (stereo not given), the growth in the test with HCT-15 colon is -82.3% (active); with HT29 colon, -77.3% (active); in the test with SNB-75 CNS, -100% (active); in the test on SNB-19 CNS, -98.3% (active); in the test on U251 CNS it was -100% (active); in the test with PC-3 prostate, -99.5% (active). For the same molecule, the growth with SK-MEL-5 melanoma was -95% (active); with UACC-62 melanoma it was -95.6% (active); with LOX IMVI melanoma, -93.6% (active); in the test on SK-MEL-28 melanoma, -90.6% (active); with SK-MEL-2 melanoma, -84.6% (active); in the test with EKVX NSCLC it was -62.3% (active). In addition, the growth with SN12C renal is -100% (active); with UO-31 renal, -100% (active); in the test with TK-10 renal, -90.2% (active); with ACHN renal, -100% (active); with CAKI-1 renal, -98.7% (active); in the test with A498 renal, -98.9% (active). In addition, the growth was -63.1% (active) with HL-60(TB) leukemia and -11.2% (active) in the test on CCRF-CEM leukemia.

As for `COC(=O)[C@@H](C)C[C@H](Cc1ccccc1)NC(=O)c1csc([C@@H](C[C@H](C(C)C)N(C)C(=O)[C@@H](NC(=O)[C@H]2CCCCN2C)C2CC2)OC(C)=O)n1`, the growth in the test on HCT-15 colon is 12.3%; with HT29 colon it was -12.4% (active); in the test with SNB-75 CNS it was 32.3%; in the test on SNB-19 CNS it was 38%; in the test with U251 CNS it was 13.6%; in the test with PC-3 prostate it was 27.2%. Moreover, the growth in the test with SK-MEL-5 melanoma is -50.1% (active); in the test with UACC-62 melanoma, 60%; in the test with LOX IMVI melanoma it was 8.42% (active); in the test on SK-MEL-28 melanoma, 60.3%; with SK-MEL-2 melanoma, 5.26% (active); in the test on EKVX NSCLC it was 42.3%. For the same molecule, the growth is 43.5% in the test with SN12C renal; 39% with UO-31 renal; 38.6% in the test with TK-10 renal; 19.6% with ACHN renal; 36.9% in the test with CAKI-1 renal; 2.41% (active) in the test on A498 renal. The growth was -26.3% (active) with HL-60(TB) leukemia and 7.66% (active) in the test with CCRF-CEM leukemia.

`Cc1ccc2c(C(C[N+](=O)[O-])c3cccs3)c(-c3ccccc3)[nH]c2c1` (stereo not given): the growth was 20% with HCT-15 colon; 9.87% (active) in the test with HT29 colon; -37.2% (active) in the test on SNB-75 CNS; 37.8% in the test with SNB-19 CNS; 21% with U251 CNS; 28% in the test on PC-3 prostate. Further, the growth in the test with SK-MEL-5 melanoma was 36.3%; in the test on UACC-62 melanoma, 38.3%; in the test with LOX IMVI melanoma, 31.7%; with SK-MEL-28 melanoma it was 49.4%; with SK-MEL-2 melanoma it was 20.7%; in the test on EKVX NSCLC it was 35.9%. Besides, the growth in the test on SN12C renal is 32%; in the test on UO-31 renal, 34.8%; in the test with TK-10 renal, 64.7%; with ACHN renal, 33.8%; in the test on CAKI-1 renal, 2.76% (active); in the test on A498 renal, -19.6% (active). Besides, the growth in the test with HL-60(TB) leukemia was 0.431% (active); in the test with CCRF-CEM leukemia it was 15%.

Source of the values: PubChem BioAssay (NCI).
